An excerpt weighted towards active compounds, which were near 2.4% of everything screened.
Prx2 Sm inh: blocks S. mansoni peroxiredoxin 2 enzymatic activity | S. mansoni Prx2 activity coupled to TGR/GSH (TGR is thioredoxin glutathione reductase), NADPH fluorescence loss, qHTS | Potency, µM | 0.07% of 65,000 active | AID 448
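Purified S. mansoni TGR and Prx2 in pH 7.4 phosphate buffer with EDTA and Tween-20 were preincubated with compounds for 15 min. Further NADPH/GSH was added, then a 2.5 mM H2O2 aliquot initiated turnover, followed kinetically by NADPH fluorescence.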
Anthrax LT inh: inhibitors of anthrax lethal toxin internalization | Cells, anthrax lethal toxin internalization, FRET ratio (460/530) | 0.67% of 70,000 active | Potency, µM (titrated, usually from 40 µM), for the others: at the top dose activity change, negative = inhibition, usual class: inhibitors; note: % is set by controls: 0 for no effect and ±100 for the full control effect; nearly all actives have a fitted effect of over 50% in size
AmpC det inh: AmpC beta-lactamase inhibition, detergent assay | P00811 | purified AmpC, nitrocefin hydrolysis with detergent | Potency, µM (top dose mostly 28.7 µM), inactives show at the highest dose activity change, negative = inhibition | 0.09% of 71,000 active | AID 584; active = well fitted curve in the direction sought with a large enough effect; inconclusive = small, poorly fitted or top-dose-only effect; note: % is set by controls: 0 for no effect and ±100 for the full control effect
Target sequence (P00811 whole entry, looked up): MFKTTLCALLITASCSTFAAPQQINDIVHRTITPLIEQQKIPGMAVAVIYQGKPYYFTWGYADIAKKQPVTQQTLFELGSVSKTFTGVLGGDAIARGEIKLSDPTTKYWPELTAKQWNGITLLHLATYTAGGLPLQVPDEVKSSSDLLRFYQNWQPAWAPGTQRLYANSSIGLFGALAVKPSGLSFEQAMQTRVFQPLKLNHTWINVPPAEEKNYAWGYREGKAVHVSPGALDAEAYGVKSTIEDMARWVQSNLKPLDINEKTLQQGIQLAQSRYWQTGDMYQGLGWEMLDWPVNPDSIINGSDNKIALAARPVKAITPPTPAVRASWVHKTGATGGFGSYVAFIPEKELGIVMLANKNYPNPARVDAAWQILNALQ
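E. coli AmpC (5.3 nM) in 20 mM phosphate pH 7.0 with 0.01% Triton X-100, preincubated 15 min RT with compound; nitrocefin (2 uL of 800 uM stock) hydrolysis followed by 480 nm absorbance every 20 s over 4 min.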
AmpC inh no det: AmpC beta-lactamase inhibition, detergent-free assay. AmpC nitrocefin hydrolysis, absorbance 480 nm, no detergent. AID 585. Potency, µM (series often up to 28.7 µM), inactives show at the top dose activity change, negative = inhibition. 1.8% of 71,000 active; note: % of control where 0% means no effect
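Enzyme, pH 7.0 phosphate. Compound titrations were pre-incubated with AmpC for 15 min at room temperature before nitrocefin (stock 800 uM) addition; product formation was recorded at 480 nm every 20 s for 4 min.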
Numbers without * were called inactive; [ ] = another dose, or the depositor's remark. Unless noted, calls come from the whole dose curve. Potency is the fitted concentration of half-maximal effect.

How did CC(C)NC(=O)N1CC[C@@]2(CCCN(S(C)(=O)=O)C2)C1 do in these assays?
Prx2 Sm inh: >57; Anthrax LT inh: 0%; AmpC det inh: -3%; AmpC inh no det: 88%

What do the screens show for `O=C(CCc1ccc(O)cc1)c1c(O)cc(O)cc1O[C@@H]1O[C@@H](CO)[C@@H](O)[C@@H](O)[C@H]1O`?
Prx2 Sm inh: >57; Anthrax LT inh: -1%; AmpC det inh: 11%; AmpC inh no det: -2%

Results for C=CS(=O)(=O)c1ccc(Oc2ccc(S(=O)(=O)C=C)cc2)cc1 ?
Prx2 Sm inh: inconclusive; Anthrax LT inh: 4µM*; AmpC det inh: 2%; AmpC inh no det: 15%

Results for CO[C@]1(NC(=O)C2SC(=C(C(N)=O)C(=O)O)S2)C(=O)N2C(C(=O)O)=C(CSc3nnnn3C)CS[C@H]21 (stereo not given in full) ?
Prx2 Sm inh: >57; Anthrax LT inh: 0.5µM*; AmpC det inh: 2µM*; AmpC inh no det: inconclusive

What do the screens show for `N#Cc1c(-c2ccc(Cl)cc2Cl)nc2n(c1=O)CCS2`?
Prx2 Sm inh: >57; Anthrax LT inh: inconclusive; AmpC det inh: 0%; AmpC inh no det: 10µM*[single pt active]

How did Cn1c(=O)c2cc(S(=O)(=O)NC(C(=O)NCc3cccnc3)c3ccccc3)ccc2n(C)c1=O (stereo not given) do in these assays?
Prx2 Sm inh: >57; Anthrax LT inh: -7%; AmpC det inh: 14%; AmpC inh no det: 4µM*[single pt active]

What do the screens show for `Oc1c(Cl)cc(C(c2cc(Cl)c(O)c(Cl)c2)C(c2cc(Cl)c(O)c(Cl)c2)c2cc(Cl)c(O)c(Cl)c2)cc1Cl`?
Prx2 Sm inh: >57; Anthrax LT inh: -8%[8 µM]; AmpC det inh: -3%[5.75 µM]; AmpC inh no det: -26%[5.75 µM]

What do the screens show for `CCOC(=O)N1CCN(C(=O)CS(=O)Cc2nc(-c3ccc(C)cc3)oc2C)CC1` (stereo not given)?
Prx2 Sm inh: >57; Anthrax LT inh: -16%; AmpC det inh: 12%; AmpC inh no det: 109%

Results for O=C(Cn1c(-c2ccccc2)noc1=O)Nc1ccc(S(=O)(=O)N2CCOCC2)cc1 ?
Prx2 Sm inh: >57; Anthrax LT inh: -5%; AmpC det inh: -8%; AmpC inh no det: 19%

Results for COc1ccccc1Nc1nc(-c2cccs2)cs1 ?
Anthrax LT inh: inconclusive; AmpC det inh: -5%; AmpC inh no det: 7.9µM*[single pt active]

What do the screens show for `CN(C)C(=O)N1CCC(C(=O)NCc2ccccc2Cl)CC1`?
Prx2 Sm inh: >57; Anthrax LT inh: -7%; AmpC det inh: -3%; AmpC inh no det: -14%

How did O=C(COC(=O)C1CCN(S(=O)(=O)c2cccs2)CC1)c1ccc2c(c1)OCCO2 do in these assays?
Prx2 Sm inh: >57; Anthrax LT inh: 0%; AmpC det inh: -3%; AmpC inh no det: -17%

How did Cc1cccc(-c2nc(CS(=O)CC(=O)N3CCCCC3)c(C)o2)c1 (stereo not given) do in these assays?
Prx2 Sm inh: >57; Anthrax LT inh: -3%; AmpC det inh: 16%; AmpC inh no det: 4µM*[single pt active]

Results for O=C(c1cc(C(F)(F)F)cc(C(F)(F)F)c1)N1CCC2(CC1)CN(Cc1ccncc1)C2 ?
Prx2 Sm inh: >57; Anthrax LT inh: inconclusive; AmpC det inh: -3%; AmpC inh no det: 74%

Results for Cc1ccsc1C=Nc1ccc(O)cc1 ?
Prx2 Sm inh: >57; Anthrax LT inh: inconclusive; AmpC det inh: 7%; AmpC inh no det: 10µM*

How did CC(C)(C)c1cc(Br)ccc1OCC(=O)Nc1ncn[nH]1 do in these assays?
Anthrax LT inh: 7.9µM*; AmpC det inh: 4%; AmpC inh no det: -3%

How did Cc1c(NC(=O)c2ccc(N3C(=O)C4C5C=CC(C5)C4C3=O)cc2)c(=O)n(-c2ccccc2)n1C (stereo not given) do in these assays?
Prx2 Sm inh: >57; Anthrax LT inh: inconclusive; AmpC det inh: -3%; AmpC inh no det: 0%

What do the screens show for `COc1ccc(NC(=O)NCCN2C(=O)C3C4C=CC(C4)C3C2=O)cc1` (stereo not given)?
Prx2 Sm inh: >57; Anthrax LT inh: 9%; AmpC det inh: 12%; AmpC inh no det: 2.5µM*[single pt active]

Results for CC1=C(C(=O)Nc2ccccc2)C(c2ccco2)C(C#N)=C(SCc2ccccc2)N1 (stereo not given) ?
Anthrax LT inh: inconclusive; AmpC det inh: 9%; AmpC inh no det: 5µM*

How did COc1ccc(S(=O)(=O)Cc2ccc(C(=O)N3CCC(C(N)=O)CC3)o2)cc1 do in these assays?
Prx2 Sm inh: >57; Anthrax LT inh: 9%; AmpC det inh: 5%; AmpC inh no det: 6%

What do the screens show for `O=c1[nH]c2cc3c(cc2cc1C(c1nnnn1C1CCCC1)N1CCCc2ccccc21)OCCO3` (stereo not given)?
Prx2 Sm inh: >57; Anthrax LT inh: 7.9µM*; AmpC det inh: -3%; AmpC inh no det: -3%

How did CC(C)Cc1cc(C(=O)Nc2cc(Cl)ccc2Cl)no1 do in these assays?
Prx2 Sm inh: >57; Anthrax LT inh: -14%; AmpC det inh: 13%; AmpC inh no det: 4µM*[single pt active]

What do the screens show for `CCC(C)Sc1nnc(Cc2cc(=O)[nH]c(=O)[nH]2)n1-c1ccc(OC)cc1` (stereo not given)?
Prx2 Sm inh: >57; Anthrax LT inh: -12%; AmpC det inh: 13%; AmpC inh no det: 3.2µM*[single pt active]

What do the screens show for `COc1ccc([C@H](O)c2ccccn2)cc1`?
Prx2 Sm inh: >57; Anthrax LT inh: -7%[8 µM]; AmpC det inh: -7%[5.75 µM]; AmpC inh no det: 2%[5.75 µM]

Results for CC[C@@H]1CN2CCc3cc(OC)c(OC)cc3[C@H]2C[C@@H]1C[C@H]1NCCc2cc(OC)c(OC)cc21 ?
Prx2 Sm inh: >57; Anthrax LT inh: 0.02µM*

Results for CCCn1c(-c2ccc(F)cc2)nc2c(NCCCN(CCO)CCO)nc(C)nc21 ?
Anthrax LT inh: -3%; AmpC det inh: 21%; AmpC inh no det: 34%

What do the screens show for `C=C[C@@H]1CN2CC[C@@H]1C[C@H]2[C@H](O)c1ccnc2ccccc12`?
Prx2 Sm inh: >57; Anthrax LT inh: -12%; AmpC det inh: -2%; AmpC inh no det: -1%

How did CC1(C)[C@@H](O)CC[C@@]2(C)[C@H]1CC[C@]1(C)[C@H]2C(=O)C=C2[C@@H]3C[C@@](C)(C(=O)O)CC[C@]3(C)CC[C@@]21C do in these assays?
Prx2 Sm inh: >57; Anthrax LT inh: inconclusive; AmpC det inh: -5%; AmpC inh no det: -5%

How did CC(=O)NCCNc1nc(-c2cccc(C#N)c2)nc2ccccc12 do in these assays?
Prx2 Sm inh: >57; Anthrax LT inh: inconclusive; AmpC det inh: 11%; AmpC inh no det: 40%

What do the screens show for `O=S(=O)(c1ccc(Oc2ccc(S(=O)(=O)N3CCOCC3)cc2)cc1)N1CCOCC1`?
Anthrax LT inh: -15%; AmpC det inh: -1%; AmpC inh no det: 108%

What do the screens show for `CCSC1(SCC)N=C(N)C2(C#N)C(c3ccc(OC)c(OC)c3OC)C12C#N` (stereo not given)?
Prx2 Sm inh: >57; Anthrax LT inh: 10µM*; AmpC det inh: -4%; AmpC inh no det: 39%

How did O=S(=O)(c1ccc(F)cc1)N1CCC(N2CCCC2)CC1 do in these assays?
Prx2 Sm inh: >57; Anthrax LT inh: inconclusive; AmpC det inh: 9%; AmpC inh no det: 4µM*[single pt active]

Results for O=C(Cn1cnnn1)OCC(=O)c1ccc(Cl)s1 ?
Prx2 Sm inh: >57; Anthrax LT inh: -6%; AmpC det inh: 8%; AmpC inh no det: 13µM*

How did O=C(c1ccc(CS(=O)(=O)c2ccc(Br)cc2)o1)N1CCN(C2CCCCC2)CC1 do in these assays?
Prx2 Sm inh: >57; Anthrax LT inh: -3%; AmpC det inh: 6%; AmpC inh no det: -2%

Results for CC1CCCN(c2nc3c(c(=O)[nH]c(=O)n3C)n2CCCc2ccccc2)C1 (stereo not given) ?
Prx2 Sm inh: >57; Anthrax LT inh: inconclusive; AmpC det inh: 3%; AmpC inh no det: 16µM*[single pt active]

Assay outcomes deposited in PubChem by National Center for Advancing Translational Sciences (NCATS).
